Data published in PubChem BioAssay (EPA / NIEHS).
The source made the active and inactive calls. Rule for the calls: active = hit-call score of the fitted dose curve at least 0.9, where 1 is the maximum; inactive = score below 0.9.

These molecules were tested on Interleukin-1 alpha (IL1a), IL1A (gene 3552) (assay: BSK_LPS_IL1a: BioMAP Diversity Plus: LPS Assay for Interleukin-1 alpha (IL1a) Biomarker Activity (AID 2283080)). Details: primary human HUVEC with PBMC; actives raise or lower the signal.
Experimental: BSK_LPS is a cell-based, multiplexed-readout assay that uses umbilical vein endothelium and peripheral blood mononuclear cells, a human vascular primary cell co-culture, with measurements taken at 24 hours after chemical dosing in a 96-well plate.BSK_LPS_IL1a is an assay component measured in the BSK_LPS assay. It measures IL-a antibody related to regulation of gene expression using ELISA technology.Data from the assay component BSK_LPS_IL1a was analyzed into 1 assay endpoint. This assay endpoint, BSK_LPS_IL1a, was analyzed with bidirectional fitting relative to DMSO as the negative control and baseline of activity. Using a type of binding reporter, gain or loss-of-signal activity can be used to understand changes in the signaling as they relate to the gene IL1A. Furthermore, this assay endpoint can be referred to as a primary readout, because this assay has produced multiple assay endpoints where this one serves a signaling function. To generalize the intended target to other relatable targets, this assay endpoint is annotated to the cytokine intended target family, where the subfamily is interleukins.
The levels of cell surface (or secreted, indicated by the prefix "s") biomarker endpoints were measured by ELISA. Overt cytotoxicity to cells in confluent adherent cultures (all systems other than the BT system) was assessed by measuring total protein levels using sulforhodamine B (SRB) staining in parallel cultures at the time of biomarker measurements, indicated as SRB endpoints. For proliferation assays for adherent cell types, individual cell types are cultured at sub-confluence and relative cell numbers quantified by SRB staining at time points optimized for each system (48 h: 3C and CASM3C systems; 72 h: BT and HDF3CGF systems; 96 h: SAg system). SRB was performed by staining cells with 0.1% SRB after fixation with 10% TCA and reading wells at 560 nm.Viability and proliferation of PBMC (T cells) was quantified by Alamar Blue reduction for the SAg and BT systems. For PBMC viability (referred to as PBMC Cytotoxicity within the assay endpoint names), cells were plated (75,000/well in a 96-well plate) and then chemical samples added for 1 h before addition of activators, SEB and TSST-1 (20 ng/mL final concentration each). Cells were incubated for 90 h. Then, Alamar Blue (20 uL/well) (Invitrogen, Cat DAL1100) was added for 6 h, and the plates were read with a fluorescence microplate reader at 546/580 nm (excitation/emission). For PBMC proliferation, cells were plated and activated as above but incubated for only 16 h prior to addition of Alamar Blue. Plates were read after 6 h.

| Compound | AC50 | outcome |
| --- | --- | --- |
| COc1cccc(-c2ccc(/C=C\CN3CCCCCC3)cc2Cl)c1 | 28.4 µM (active) |  |
| CCC(C)(C)C(=O)O[C@H]1C[C@@H](C)C=C2C=C[C@H](C)[C@H](CC[C@@H]3C[C@@H](O)CC(=O)O3)[C@H]21 | 1.28 µM (active) |  |
| O=C(NS(=O)(=O)/C=C/c1ccccc1)c1ccc(F)cc1Cl |  | inactive |
| CC(C)c1cccc(C(C)C)c1N1C(=O)c2ccc(O)cc2C1=O |  | inactive |
| COc1ccc(/C=C/S(=O)(=O)NC(=O)c2ccc(C)cc2Cl)cc1 |  | inactive |
| Clc1nc(Cl)c(Cl)c(Cl)c1Cl | 14.4 µM (active) |  |
| CCOc1cccc(-n2cc(C(=O)N3CCN(c4cc(C(=O)O)c5ccccc5c4)CC3)nc2-c2ccc(C)cc2)c1 | 19.2 µM (active) |  |
| COC(=O)c1ccccc1O |  | inactive |
| Cn1cnc([N+](=O)[O-])c1Sc1ncnc2nc[nH]c12 |  | inactive |
| CCOC(=O)COc1ccc2c(c1)CC(NCC(O)c1cccc(Cl)c1)CC2 (stereo not given) | 18.3 µM (active) |  |
| CC1(C)C(=O)N(Br)C(=O)N1Br |  | inactive |
| Cn1c(=O)cc(Oc2ccc(F)cc2F)c2cnc(NCC(C)(C)O)nc21 | 3.97 µM (active) |  |
| O=C(O)c1cccc(N(Cc2cccnc2)c2ccc(OC(F)F)c(OC(F)F)c2)c1 | 20 µM (active) |  |
| CN(C)c1ccc(Cc2ccc(N(C)C)cc2)cc1 |  | inactive |
| Oc1ccc2c(c1)-c1ccccc1C2 |  | inactive |
| CCc1cc(SCc2sc(-c3ccc(C(F)(F)F)cc3)nc2CN2CCN(c3ccc(OC)cc3)CC2)ccc1OCC(=O)O | 30.6 µM (active) |  |
| Fc1ccccc1[C@@H](F)COC1CCC(Nc2ncnc3[nH]ncc23)CC1 (stereo not given in full) |  | inactive |
| CC(C)CCO |  | inactive |
| CNS(=O)(=O)c1cc(C(=O)N2CCC(CCN3C4CCC3CC(n3c(C)nc5ccccc53)C4)(c3cccc(F)c3)CC2)c(Cl)cc1F (stereo not given) | 23.5 µM (active) |  |
| Cc1ccc(O)cc1 |  | inactive |

| Compound | AC50 | outcome |
| --- | --- | --- |
| CC(C)=CCC/C(C)=C\CO |  | inactive |
| CCOCCOCCOCCO |  | inactive |
| CC(O)CN(CCN(CC(C)O)CC(C)O)CC(C)O (stereo not given) |  | inactive |
| CCN(C(=O)c1cc(C)cc(OC[C@H](C)Nc2ccncc2)c1)C(C)C |  | inactive |
| On1ccccc1=S | 19.8 µM (active) |  |
| CCOC(=O)c1ccc(C2CCC(NC[C@H](O)COc3ccc(O)c(NS(C)(=O)=O)c3)CC2)cc1 (stereo not given in full) | 29.9 µM (active) |  |
| O=C1CCC(N2C(=O)c3ccccc3C2=O)C(=O)N1 (stereo not given) |  | inactive |
| CC(=O)c1ccc2c(c1)[C@H](NC(=O)c1ccc(F)cc1)[C@@H](O)C(C)(C)O2 |  | inactive |
| CCOCCO |  | inactive |
| CC(C)(O)c1coc(S(=O)(=O)NC(=O)Nc2c3c(cc4c2CCC4)CCC3)c1 |  | inactive |
| CNCc1ccc(NC(=O)c2c[nH]c3c2C(=O)CCC3)cc1 |  | inactive |
| Cn1c(=O)c2c(ncn2C)n(C)c1=O |  | inactive |
| O=C1CCCCCN1 |  | inactive |
| CCCCCCCCCCCCCCCO | 31.9 µM (active) |  |
| CC[C@H]1CC[C@H](NCc2cc3c(cc2OC)[C@H]2C[C@H]2C(=O)N3C)[C@H](c2ccccc2)N1 |  | inactive |
| CC(=O)OC[C@H]1O[C@@](COC(C)=O)(O[C@H]2O[C@H](COC(C)=O)[C@@H](OC(C)=O)[C@H](OC(C)=O)[C@H]2OC(C)=O)[C@@H](OC(C)=O)[C@@H]1OC(C)=O |  | inactive |
| CC(C)CC(C)(O)C#CC(C)(O)CC(C)C (stereo not given) |  | inactive |
| CC(=O)OCCC(C)C |  | inactive |
| O=C(O)CCN(C1(C(=O)NO)CCCC1)S(=O)(=O)c1ccc(Oc2ccc(F)cc2)cc1 |  | inactive |
| CCCCC(CC)COC(=O)c1ccc(C(=O)OCC(CC)CCCC)cc1 (stereo not given) |  | inactive |
